# Among all 310,000 compounds or so, about 14,000 (4.5%) showed an effect of 50% or more. Effects have a minus sign here. The sample as a whole holds a higher share of strong results than the screen did.
# Target: human ether-à-go-go-related gene (hERG) potassium channel (human, UniProt Q12809)
# Assay: primary screen, population patch clamp on CHO cells stably expressing hERG; higher = less effect of the substance
# 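Note: peak tail current of the secondary pulse compared with the same well before compound.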
# Sequence of human ether-à-go-go-related gene (hERG) potassium channel (Q12809 whole entry, looked up): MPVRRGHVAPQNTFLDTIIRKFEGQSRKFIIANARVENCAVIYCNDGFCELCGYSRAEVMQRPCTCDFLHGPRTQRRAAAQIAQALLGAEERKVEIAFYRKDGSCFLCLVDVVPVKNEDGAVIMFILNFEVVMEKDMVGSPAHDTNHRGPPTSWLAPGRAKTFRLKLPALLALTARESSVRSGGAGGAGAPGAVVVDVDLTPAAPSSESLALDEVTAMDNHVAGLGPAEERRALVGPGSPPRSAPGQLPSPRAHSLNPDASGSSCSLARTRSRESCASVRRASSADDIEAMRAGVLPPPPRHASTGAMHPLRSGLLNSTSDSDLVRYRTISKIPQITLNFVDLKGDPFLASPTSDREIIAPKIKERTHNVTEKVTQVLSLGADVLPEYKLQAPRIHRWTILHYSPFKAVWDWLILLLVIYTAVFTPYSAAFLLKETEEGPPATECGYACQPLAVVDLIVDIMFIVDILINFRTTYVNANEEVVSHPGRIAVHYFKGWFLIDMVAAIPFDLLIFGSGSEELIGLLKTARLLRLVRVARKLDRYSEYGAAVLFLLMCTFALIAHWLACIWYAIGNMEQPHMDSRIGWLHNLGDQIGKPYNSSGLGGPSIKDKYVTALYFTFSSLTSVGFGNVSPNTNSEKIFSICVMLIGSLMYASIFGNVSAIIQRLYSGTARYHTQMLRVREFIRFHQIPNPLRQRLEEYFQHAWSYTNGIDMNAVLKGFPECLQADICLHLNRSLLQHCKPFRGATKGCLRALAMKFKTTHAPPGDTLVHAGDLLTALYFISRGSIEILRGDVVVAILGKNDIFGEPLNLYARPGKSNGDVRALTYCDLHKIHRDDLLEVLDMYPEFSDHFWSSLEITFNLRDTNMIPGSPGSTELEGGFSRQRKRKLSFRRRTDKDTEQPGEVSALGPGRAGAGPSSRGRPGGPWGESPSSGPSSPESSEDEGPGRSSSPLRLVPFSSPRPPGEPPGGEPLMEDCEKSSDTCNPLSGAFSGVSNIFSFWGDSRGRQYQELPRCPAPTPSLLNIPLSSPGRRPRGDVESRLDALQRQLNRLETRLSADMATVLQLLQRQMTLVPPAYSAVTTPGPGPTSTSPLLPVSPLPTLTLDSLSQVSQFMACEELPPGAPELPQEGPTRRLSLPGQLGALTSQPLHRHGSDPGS
row,Compound,"hERG current change (%, negative = inhibition) at 10uM [%]"
1,CN(Cc1nc(-c2cnccn2)no1)CC1(c2ccccc2)CC1(C)C (stereo not shown),4.2
2,C=CCn1cccc(C(=O)Nc2ccc(C)c(C)c2)c1=O,-71.9
3,CCCn1ncc(CN2CCCC(C(=O)c3cccc(OC)c3)C2)c1C (stereo not shown),-67.8
4,Cc1cccc(NC(=O)CCN2C(=O)C3C4C=CC(C4)C3C2=O)c1 (stereo not shown),13.6
5,NNC(=O)c1ccc(Cn2cc(Cl)cn2)o1,15.6
6,Cc1cc(C=O)c(C)n1-c1ccc(Oc2ccc([N+](=O)[O-])cn2)cc1,-56.7
7,CC(=O)Nc1ccc(OCc2cccc([N+](=O)[O-])c2)cc1,8.84
8,CCOc1ccc(OCC)c(NC(=O)C2CCCN(S(=O)(=O)c3c(C)n[nH]c3C)C2)c1 (stereo not shown),8.8
9,CCOC(=O)C1(CC2CCCCO2)CCN(Cc2nccn2-c2cccc(C)c2)CC1 (stereo not shown),13.2
10,CCCN1CCC(=NNC(=O)CSc2cc(C)c(Br)cc2C)CC1,-28
11,COc1ccc(N2C(=O)CC(NC3CCCCNC3=O)C2=O)cc1 (stereo not shown),8.59
12,COC(=O)CSc1nc(NC(C)=O)nc(C)c1Br,9.72
13,Cc1nc2cc(NC(=O)CS(=O)(=O)c3ccccc3)ccc2s1,-23.8
14,COc1ccccc1NC(=S)N(CCN1CCCCCC1)Cc1cccs1,-55.3
15,O=C(Nc1ccc(Oc2cccnc2)cc1)C1CCN(Cc2ccc(F)cc2)CC1,-55.2
16,O=C(COc1ccccc1Cl)NCCCNC(=O)c1cnccn1,5.28
17,Cc1ccc(C(=O)c2c3ccc(C(F)(F)F)cc3[n+]([O-])n2CCC[NH3+])cc1.O=C([O-])C(F)(F)F,-75
18,CCCCNC(=O)C1CC(c2ccc(C(F)(F)F)cc2)=NO1 (stereo not shown),3.73
19,COC(=O)[C@H](Cc1ccccc1)NC(=O)N1CCCCC1,9.93
20,Fc1ccc2c(-c3cccc(C(F)(F)F)c3)c(-c3ccccc3)ncc2c1,14.1
21,CC(C)CCn1c(N2CCC(C(N)=O)CC2)nc2c1c(=O)[nH]c(=O)n2C,11.1
22,Cc1cccc(OCC(=O)N2CCN(Cc3ccncc3)CC2)c1.O=C(O)C(=O)O,8.94
23,Cc1cc(C)n2nc(SCC(=O)Nc3ccccc3C)nc2n1,1.88
24,Nc1nc(SCCO)[nH]c(=O)c1NC(=O)c1ccc(Br)o1,23.8
25,COc1ccc(CCNC(=O)CSc2ccc(Br)cc2)cc1OC,23
26,OCCc1ccc(O)c(-n2nc3ccccc3n2)c1,-17.1
27,Cc1ccc(C(=O)N/C(=C/c2ccco2)C(=O)NCc2ccco2)cc1,-12
28,COc1ccc([C@H]2CC(=O)C=C(c3cc(Cl)ccc3OC)C2)cc1,7.4
